Assay results as given in the supplement of paper PMC8007513.
Where a name gives a salt, the structure may show the parent alone. ± gives the standard error. Screen size: about 1,300 compounds; about 130 (10%) showed an effect of 50% or more. The entries come from a sample that favours strong results as a whole.

System: Trichoderma virens ATCC 9645
Assay: growth yield (OD600) with compound + IPBC relative to untreated control; higher = less growth inhibition
Conditions: compound concentration: 100 uM, IPBC concentration: 200 ng/ml
Procedure, shortened: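 For each 96-well plate, 100 μl aliquots were prepared with Trichoderma virens ATCC 9645 spores suspended at 15,000 spores ml^−1 in potato dextrose broth. The spores had been harvested from potato dextrose agar plates after 7 days. Library compounds were present at 100 μM final, some wells also receiving a biocide at 200 ng ml^−1, and plates were grown at 30 °C with OD600 read on a BioTek EL800 at 40 h and 72 h. Reported growth, relative to the control lacking both agents, is the mean of duplicate screens.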

| SMILES | growth yield (40 h) | growth yield (72 h) |
| --- | --- | --- |
| C[C@]12CC[C@H]3C(=CCc4cc(O)ccc43)[C@@H]1CCC2=O [Equilin] + CCCCNC(=O)OCC#CI [3-iodo-2-propynyl butylcarbamate (IPBC)] | 82.4 ± 17% | 86.8 ± 9% |
| CN1CCN(C(c2ccccc2)c2ccccc2)CC1 [Cyclizine hydrochloride] + CCCCNC(=O)OCC#CI [3-iodo-2-propynyl butylcarbamate (IPBC)] | 82.6 ± 1.3% | 87.6 ± 2% |
| OCCOCCN1CCN(C(c2ccccc2)c2ccc(Cl)cc2)CC1 (centres undefined) [Hydroxyzine dihydrochloride] + CCCCNC(=O)OCC#CI [3-iodo-2-propynyl butylcarbamate (IPBC)] | 76.08 ± 0.16% | 95.9 ± 2.5% |
| Fc1ccc(C(c2ccc(F)cc2)N2CCN(C/C=C/c3ccccc3)CC2)cc1 [Flunarizine dihydrochloride] + CCCCNC(=O)OCC#CI [3-iodo-2-propynyl butylcarbamate (IPBC)] | 3.81 ± 0.32% | 3.78 ± 0.42% |
| O=C(O)COCCN1CCN(C(c2ccccc2)c2ccc(Cl)cc2)CC1 (centres undefined) [Cetirizine dihydrochloride] + CCCCNC(=O)OCC#CI [3-iodo-2-propynyl butylcarbamate (IPBC)] | 88.5 ± 6.8% | 93.8 ± 3.8% |
| C[C@@H]1C[C@@H]([C@H](O)CC2CC(=O)NC(=O)C2)C(=O)[C@@H](C)C1 [Cycloheximide] + CCCCNC(=O)OCC#CI [3-iodo-2-propynyl butylcarbamate (IPBC)] | 34.3 ± 2.9% | 85.7 ± 3.2% |
| C(=C\c1ccccc1)/CN1CCN(C(c2ccccc2)c2ccccc2)CC1 [Cinnarizine] + CCCCNC(=O)OCC#CI [3-iodo-2-propynyl butylcarbamate (IPBC)] | 34.9 ± 5.1% | 93.1 ± 4% |
| CCC(=O)O[C@]1(C(=O)CCl)[C@@H](C)C[C@H]2[C@@H]3CCC4=CC(=O)C=C[C@]4(C)[C@@]3(F)[C@@H](O)C[C@@]21C [Clobetasol propionate] + CCCCNC(=O)OCC#CI [3-iodo-2-propynyl butylcarbamate (IPBC)] | 109 ± 7.2% | 106 ± 4.7% |
| CNCCC(Oc1ccc(C(F)(F)F)cc1)c1ccccc1 (centres undefined) [Fluoxetine hydrochloride] + CCCCNC(=O)OCC#CI [3-iodo-2-propynyl butylcarbamate (IPBC)] | 71.8 ± 4.8% | 96.9 ± 2.9% |
| C=CC[N@@+]12CC[C@@]34c5ccccc5N5/C=C6/[C@H]7C[C@H]8[C@@]9(CC[N@@+]8(CC=C)C/C7=C/CO)c7ccccc7N(/C=C(/[C@@H](C[C@@H]31)/C(=C\CO)C2)[C@H]54)[C@@H]69 [Alcuronium chloride] + CCCCNC(=O)OCC#CI [3-iodo-2-propynyl butylcarbamate (IPBC)] | 6.83 ± 0.16% | 35.4 ± 3.4% |
| COc1ccc(CN2CCN(C(c3ccc(F)cc3)c3ccc(F)cc3)CC2)c(OC)c1OC [Lomerizine hydrochloride] + CCCCNC(=O)OCC#CI [3-iodo-2-propynyl butylcarbamate (IPBC)] | 71.8 ± 5.7% | 97.4 ± 4.9% |
| Cn1ccnc1S [Methimazole] + CCCCNC(=O)OCC#CI [3-iodo-2-propynyl butylcarbamate (IPBC)] | 120 ± 16% | 111 ± 12% |
